The source made the active and inactive calls. Unless noted, no rule for the calls is given here.
Legend:
[1] = anti-His antibody binders, primary screen, artefact control for SMM control protein annotation, biochemical, small-molecule microarray, 635 nm fluorescence (AID 1128); conditions: anti-His Alexa647 antibody binding, higher = more signal;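 also: score merges feature fluorescence with signal-to-noise for each printed compound spot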
[2] = system: Human papillomavirus type 1a E7 protein (residues 1-88); test: HPV1a E7 small-molecule binders, primary screen, biochemical, small-molecule microarray, residues 1-88, 635 nm (AID 1129); conditions: small-molecule microarray binding, fluorescence 635 nm; higher = more signal
[3] = biological target: Focal adhesion kinase 1 (Homo sapiens) (UniProt Q05397); test: small-molecule microarray binders of FAK, primary screen, biochemical, 635/667 nm fluorescence, BSA, DTT (AID 1130); conditions: PTK2 binding, 635 nm fluorescence, higher = more signal;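 also: composite of spot emission at 667 nm and signal to noise over triplicate slides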
Focal adhesion kinase 1 (Homo sapiens), sequence (Q05397 whole entry, looked up): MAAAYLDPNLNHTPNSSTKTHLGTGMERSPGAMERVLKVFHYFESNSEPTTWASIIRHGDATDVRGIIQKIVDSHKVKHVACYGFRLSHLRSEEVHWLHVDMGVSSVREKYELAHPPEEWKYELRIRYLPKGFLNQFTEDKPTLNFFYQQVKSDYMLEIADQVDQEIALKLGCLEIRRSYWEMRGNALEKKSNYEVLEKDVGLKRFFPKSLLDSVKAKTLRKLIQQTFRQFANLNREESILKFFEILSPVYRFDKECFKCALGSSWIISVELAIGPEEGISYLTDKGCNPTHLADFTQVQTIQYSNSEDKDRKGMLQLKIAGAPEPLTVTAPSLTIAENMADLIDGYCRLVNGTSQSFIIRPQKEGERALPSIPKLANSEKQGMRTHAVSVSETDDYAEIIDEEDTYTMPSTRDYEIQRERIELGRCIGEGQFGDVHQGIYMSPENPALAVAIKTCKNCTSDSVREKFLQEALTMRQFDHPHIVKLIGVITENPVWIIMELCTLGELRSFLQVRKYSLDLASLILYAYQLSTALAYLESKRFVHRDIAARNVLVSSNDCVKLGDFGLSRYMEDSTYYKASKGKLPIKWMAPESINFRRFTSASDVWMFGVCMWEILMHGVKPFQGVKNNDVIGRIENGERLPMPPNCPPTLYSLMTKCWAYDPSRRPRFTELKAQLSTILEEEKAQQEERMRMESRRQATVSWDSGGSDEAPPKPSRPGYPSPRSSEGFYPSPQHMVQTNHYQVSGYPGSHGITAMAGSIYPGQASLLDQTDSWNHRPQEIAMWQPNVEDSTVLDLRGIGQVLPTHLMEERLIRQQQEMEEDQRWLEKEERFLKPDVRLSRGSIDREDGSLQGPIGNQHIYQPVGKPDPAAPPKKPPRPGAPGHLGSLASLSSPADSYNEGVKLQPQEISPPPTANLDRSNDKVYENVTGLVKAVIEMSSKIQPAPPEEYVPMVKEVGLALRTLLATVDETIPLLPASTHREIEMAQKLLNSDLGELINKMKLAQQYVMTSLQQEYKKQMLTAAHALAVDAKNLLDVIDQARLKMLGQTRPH

[4] = system: Fibrinogen (Alexa647-labelled); test: fibrinogen binders on compound microarrays, profiling panel, artefact control for SMM control-protein annotation, biochemical, small-molecule microarray, 635/667 nm fluorescence (AID 1131); conditions: fibrinogen-A647 binding fluorescence, higher = more signal;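 also: z-score merges 667 nm fluorescence with per-spot signal-to-noise over triplicate slides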
[5] = biological target: Follistatin (Homo sapiens) (UniProt P19883); test: follistatin binders on small-molecule microarrays, primary screen, biochemical, small-molecule microarray, 635/667 nm fluorescence (AID 1132); conditions: FST binding, 635 nm fluorescence, higher = more signal
Follistatin (Homo sapiens), sequence (P19883 whole entry, looked up): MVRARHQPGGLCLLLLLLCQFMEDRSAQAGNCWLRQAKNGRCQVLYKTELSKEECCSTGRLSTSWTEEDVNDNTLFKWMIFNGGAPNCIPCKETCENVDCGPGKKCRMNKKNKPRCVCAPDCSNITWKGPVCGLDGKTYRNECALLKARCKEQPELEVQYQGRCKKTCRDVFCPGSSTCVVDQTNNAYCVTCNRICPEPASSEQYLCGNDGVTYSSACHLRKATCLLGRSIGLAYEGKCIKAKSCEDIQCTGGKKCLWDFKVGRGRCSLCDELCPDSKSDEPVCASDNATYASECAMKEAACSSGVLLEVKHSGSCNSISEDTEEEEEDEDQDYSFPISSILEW

[6] = biological target: Fibroblast growth factor 2 (Homo sapiens) (UniProt P09038); test: FGF2 binders on small-molecule microarrays, primary screen, biochemical, small-molecule microarray, 635/667 nm fluorescence (AID 1133); conditions: small-molecule microarray binding, FGF2, fluorescence 635/667; higher = more signal
Fibroblast growth factor 2 (Homo sapiens), sequence (P09038 whole entry, looked up): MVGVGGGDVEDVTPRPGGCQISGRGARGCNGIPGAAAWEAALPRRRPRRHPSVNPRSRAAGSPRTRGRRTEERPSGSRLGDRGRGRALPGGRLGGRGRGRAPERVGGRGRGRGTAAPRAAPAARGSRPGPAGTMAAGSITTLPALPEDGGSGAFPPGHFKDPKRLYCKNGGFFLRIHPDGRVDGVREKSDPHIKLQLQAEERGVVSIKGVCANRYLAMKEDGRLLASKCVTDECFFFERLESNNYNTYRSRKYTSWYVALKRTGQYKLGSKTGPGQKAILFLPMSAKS

[7] = mitochondrial membrane potential change in A549 cells, profiling panel, cell-based, JC-1 fluorescence, basal, 24 h, 100 nL (AID 1138); conditions: higher = more signal;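 also: A549 lung adenocarcinoma cells under basal conditions with no added stimulus; test concentration not given here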
Lefty1 = Lefty1 binders on small-molecule microarrays, primary screen, biochemical, small-molecule microarray, 635/667 nm fluorescence (AID 1139); conditions: small-molecule microarray binding, fluorescence 635/667; higher = more signal
[8] = system: wheat germ agglutinin (Triticum aestivum), Alexa647-labelled; test: wheat germ agglutinin binders on compound microarrays, profiling panel, artefact control for SMM control-protein annotation, biochemical, small-molecule microarray, 635/667 nm fluorescence (AID 1140); conditions: WGA-A647 binding, 635 nm fluorescence, higher = more signal;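 also: score merges 667 nm feature emission with signal to noise over triplicate slides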
[9] = biological target: Luciferin 4-monooxygenase (Photinus pyralis) (UniProt P08659); test: firefly luciferase enzyme inhibitors, primary screen, biochemical, luminescence, purified enzyme, 2006 set (AID 1141); conditions: SteadyGlo luminescence, 30 min, higher = more signal, called active from +8 up or from −8 down;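 also: cell-free assay with purified firefly luciferase at 100 ng per well in PBS; test concentration not given here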
Luciferin 4-monooxygenase (Photinus pyralis), sequence (P08659 whole entry, looked up): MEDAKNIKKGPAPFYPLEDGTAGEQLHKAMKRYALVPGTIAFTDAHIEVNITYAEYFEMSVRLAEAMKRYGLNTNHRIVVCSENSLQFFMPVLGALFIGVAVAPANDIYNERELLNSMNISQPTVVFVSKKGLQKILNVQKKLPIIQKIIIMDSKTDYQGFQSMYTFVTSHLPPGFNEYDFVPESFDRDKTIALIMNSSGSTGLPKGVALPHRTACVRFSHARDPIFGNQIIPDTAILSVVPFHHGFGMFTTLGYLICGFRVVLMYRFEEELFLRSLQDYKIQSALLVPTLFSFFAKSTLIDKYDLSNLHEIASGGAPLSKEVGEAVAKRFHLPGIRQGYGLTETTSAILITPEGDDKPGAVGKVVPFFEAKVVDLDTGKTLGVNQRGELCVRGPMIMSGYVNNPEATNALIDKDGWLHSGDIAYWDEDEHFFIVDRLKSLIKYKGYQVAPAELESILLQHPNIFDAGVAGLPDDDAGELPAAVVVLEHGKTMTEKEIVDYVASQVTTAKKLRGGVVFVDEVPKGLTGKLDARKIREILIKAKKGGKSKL

[10] = system: Wnt5a (protein binding on small-molecule microarray); test: Wnt5a binders on small-molecule microarray, primary screen, biophysical, 635/667 nm fluorescence (AID 1142); conditions: 635 nm fluorescence, higher = more signal;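 also: fluorescence read at 667 nm with signal to noise per printed feature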
[11] = cell viability in Huh7 cells, primary screen, cytotoxicity control for HCV replication inhibitor project, CellTiter-Glo luminescence, basal, 48 h (AID 1143); conditions: Huh7 HCV replicon, higher = more signal, called active from +8 up or from −8 down;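 also: Huh7 hepatoma cells carrying a hepatitis C replication reporter with no stimulus; test concentration not given here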
[12] = P. aeruginosa biofilm formation inhibitors, primary screen, PAO1 strain, BacTiter-Glo luminescence, LB-PBS (AID 1144); conditions: 12 h, higher = more signal
[13] = CREB reporter modulators without forskolin, primary screen, cell-based, PC12, CRE-LacZ reporter, unstimulated (AID 1145); conditions: no forskolin, luminescence, 4.5 h, higher = more signal, called active from +8 up or from −8 down
[14] = CREB reporter modulators under forskolin, primary screen, cell-based, PC12, CRE-LacZ reporter, forskolin-stimulated (AID 1146); conditions: luminescence, 4.5 h, higher = more signal, called active from +8 up or from −8 down;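 also: PC12 cells with 6xCRE LacZ reporter stimulated by forskolin 10 µM; beta-galactosidase reporter signal reflecting CREB driven transcription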
[15] = biological target: Streptavidin (Streptomyces avidinii) (UniProt P22629); test: streptavidin binders on small-molecule microarray, primary screen, artefact control for SMM compound annotation, biophysical, 635/667 nm fluorescence (AID 1147); conditions: streptavidin binding, higher = more signal;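 also: signal reflects streptavidin binding to arrayed compounds as a control protein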
Streptavidin (Streptomyces avidinii), sequence (P22629 whole entry, looked up): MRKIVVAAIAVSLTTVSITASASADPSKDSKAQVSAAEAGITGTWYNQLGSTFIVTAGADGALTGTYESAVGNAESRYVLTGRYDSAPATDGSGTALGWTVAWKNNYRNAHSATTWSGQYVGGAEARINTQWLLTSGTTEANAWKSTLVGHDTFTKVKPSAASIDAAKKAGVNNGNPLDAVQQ

[16] = small-molecule binders of probe aInhba, primary screen, biochemical, small-molecule microarray, 635/667 nm fluorescence (AID 1148); conditions: higher = more signal;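 also: score merges 667nm spot fluorescence with signal-to-noise for antibody binding to printed compounds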
Torsin-1A (Homo sapiens) [17] = biological target: Torsin-1A (Homo sapiens) (UniProt O14656); test: torsin A binders from cell lysate, primary screen, small-molecule microarray, wild-type, 635/667 nm (AID 1149); conditions: COS7 hTOR1A-WT lysate, 635 nm fluorescence, higher = more signal
Torsin-1A (Homo sapiens), sequence (O14656 whole entry, looked up): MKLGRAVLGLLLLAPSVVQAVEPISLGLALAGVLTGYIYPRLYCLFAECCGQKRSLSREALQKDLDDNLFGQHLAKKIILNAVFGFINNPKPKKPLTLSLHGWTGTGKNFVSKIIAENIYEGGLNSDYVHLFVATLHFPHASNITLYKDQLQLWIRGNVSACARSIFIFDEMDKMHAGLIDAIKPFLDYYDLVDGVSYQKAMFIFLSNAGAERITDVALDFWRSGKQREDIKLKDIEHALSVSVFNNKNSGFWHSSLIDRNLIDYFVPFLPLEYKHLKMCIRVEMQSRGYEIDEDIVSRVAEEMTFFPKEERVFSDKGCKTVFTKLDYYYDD

Torsin-1A (Homo sapiens) [18] = biological target: Torsin-1A (Homo sapiens) (UniProt O14656); test: small-molecule binders of mutant TOR1A in lysate, primary screen, cell lysate, small-molecule microarray, COS7 lysate, 635/667 nm fluorescence (AID 1150); conditions: COS7 hTOR1A mutant lysate, 635 nm fluorescence, higher = more signal;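 also: score pools 667 nm emission and signal to noise measuring lysate protein binding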
[19] = system: Sonic hedgehog protein (Shh); test: small-molecule binders of Shh protein, primary screen, biochemical, small-molecule microarray, 635/667 nm fluorescence (AID 1151); conditions: small-molecule microarray binding, 635 nm fluorescence; higher = more signal;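 also: Shh protein binding to compounds spotted on small-molecule microarray slides; score combines spot fluorescence intensity with signal-to-noise across triplicate slides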

| SMILES | composite z-score [1] | composite z-score [2] | composite z-score [3] | composite z-score [4] | composite z-score [5] | composite z-score [6] | z-score [7] | composite z-score (Lefty1) | composite z-score [8] | z-score [9] | composite z-score [10] | z-score [11] | z-score [12] | z-score [13] | z-score [14] | composite z-score [15] | composite z-score [16] | composite z-score (Torsin-1A (Homo sapiens) [17]) | composite z-score (Torsin-1A (Homo sapiens) [18]) | composite z-score [19] |
| --- | --- | --- | --- | --- | --- | --- | --- | --- | --- | --- | --- | --- | --- | --- | --- | --- | --- | --- | --- | --- |
| COc1cc(OC)c(C(O)C2C=CC3C(=O)N(c4ccccc4)C(=O)C3N2Nc2ccccc2F)cc1Br (stereo not given) | 1.31 | 1.25 | 0.823 | 1.01 | 1.34 | 0.0348 | -0.78 | 0.666 | 0.898 | -0.443 (inactive) | 0.193 | -0.259 (inactive) | -1.14 (inactive) | 0.636 (inactive) | 0.758 (inactive) | 1.24 | 0.206 | 2.01 | 0.879 | -0.2 |
| COCCCNC(=O)[C@@H]1c2ccccc2C(=O)N(C2CCCCC2)[C@H]1c1ccc(CO)cc1 | 3.06 | -0.668 | 0.183 | -0.927 | -0.388 | -0.658 | 0.705 | -1.19 | -0.365 | -0.0838 (inactive) | -0.384 | -4.86 (inactive) | -0.303 (inactive) | -0.385 (inactive) | 0.656 (inactive) | -0.59 | -0.0963 | 0.691 | -1.51 | -0.759 |
| CN(C)CCCC[C@@H]1NC(=O)[C@H]2C[C@@H](C(=O)NCc3ccc(F)cc3)[C@@H](c3ccc(O)cc3)N2C1=O | 2.75 | 0.0526 | -0.193 | 0.563 | 1.41 | 1.93 | 0.742 | 1.64 | 0.419 | -1.23 (inactive) | 0.727 | 0.0491 (inactive) | 0.792 (inactive) | 0.0084 (inactive) | -0.19 (inactive) | -0.122 | 0.0676 | 1.12 | 0.587 | 2.15 |
| CC(C)CNC(=O)[C@@]1(C)c2ccccc2C(=O)N(Cc2cc(F)cc(C(F)(F)F)c2)[C@H]1c1ccc(CO)cc1 | 0.83 | 0.85 | 0.0301 | 0.51 | 1.16 | 0.803 | 0.165 | 0.372 | 0.154 | 0.189 (inactive) | 0.03 | 0.169 (inactive) | -0.428 (inactive) | -0.321 (inactive) | 0.13 (inactive) | -0.26 | -0.0719 | 0.194 | 0.127 | 1.23 |
| C=CCC(OC(C)=O)[C@@H]1[C@@H](N(Cc2ccc(-c3ccccc3)cc2)C(=O)c2ccc(C)cc2)c2cc(OCCCO)ccc2N1C(=O)c1ccc2ccccc2c1 (stereo not given in full) | -0.722 | 0.117 | -0.161 | -0.283 | 0.576 | -0.0502 | 1.68 | 0.297 | 0.008 | -1.9 (inactive) | 0.0548 | -0.715 (inactive) | 0.137 (inactive) | 1.97 (inactive) | 0.179 (inactive) | 0.122 | 0.108 | 0.222 | -0.0531 | 0.587 |
| CC(C)CNC(=O)[C@@H]1c2ccccc2C(=O)N(Cc2ccccc2)[C@H]1c1ccc(CO)cc1 | 1.85 | 0.601 | 0.0313 | -0.66 | -0.0977 | 0.605 | 0.0606 | -1.7 | -0.481 | 0.0723 (inactive) | -0.267 | -0.692 (inactive) | -0.33 (inactive) | 0.441 (inactive) | -0.0682 (inactive) | -1.04 | -0.285 | 0.3 | 1.2 | -0.693 |
| COc1ccc(CCNC(=O)[C@@H]2c3ccccc3C(=O)N(CC34CC5CC(CC(C5)C3)C4)[C@H]2c2ccc(CO)cc2)cc1 | 1.3 | 1.15 | 0.548 | 0.61 | 1.07 | 1.47 | 0.125 | 0.867 | 0.965 | 1.36 (inactive) | 0.788 | -3.34 (inactive) | -2.65 (inactive) | 0.441 (inactive) | -0.887 (inactive) | 0.4 | -0.0006 | 0.713 | 0.801 | 1.4 |
| CC(C)C[C@@H]1NC(=O)[C@H]2C[C@@H](C(=O)NCCCCCNC(=O)CS)[C@@H](c3ccc(O)cc3)N2C1=O | 2.05 | 1.24 | 1.19 | 0.201 | 1.33 | 1.62 | -1.22 | 0.497 | 0.408 | -1.76 (inactive) | 0.702 | -0.153 (inactive) | -0.215 (inactive) | 0.135 (inactive) | -0.908 (inactive) | 0.413 | -0.116 | 0.6 | 0.997 | 1.35 |
| COCCOC(=O)N1C(=O)[C@@]2(c3cc(C#CCC(C(=O)OC)C(=O)OC)ccc31)[C@H](C(N)=O)[C@H]1C(=O)O[C@H](c3ccccc3)[C@H](c3ccccc3)N1[C@@H]2c1ccc(OCCO)cc1 | 1.37 | 1.22 | 0.985 | 0.923 | 1.25 | 1.1 | -1.07 | 0.596 | 0.762 | -0.409 (inactive) | 0.787 | -2.89 (inactive) | -0.224 (inactive) | 0.478 (inactive) | -0.372 (inactive) | 0.528 | 0.105 | 0.704 | 0.643 | 1.07 |

Reference: PubChem BioAssay
